Source: PubChem
The list is not random: actives were taken first. Their share in the collection is about 3.1%.
PAX8 inh HTS – inhibitors of PAX8 transcriptional activity in RMG-I cells | RMG-I TPO-luciferase reporter, SteadyGlo, 24 h | AID 652154 | actives 1.2% (n = 360,000) | inhibition, % at 12.6 µM;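 active = mean replicate inhibition at least 60% with every replicate also reaching 60%; inconclusive = only one of the two criteria is met; inactive = mean below 60% and not all replicates reaching 60%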;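 note: luciferase light reporting Pax8 driven TPO promoter activity; plate controls were median of neutral control wells for no effect and mitoxantrone controls for full effect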
miR122 inh – blocks miR-122 activity in Huh7 sensor cells. Huh7 miR-122 Renilla luciferase sensor, 48 h; neutral wells = 0, positive control = 100. activation (reporter increase), % at 12.5 µM. actives 0.3% (n = 340,000). AID 602342;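 active = mean replicate activation score at least 90 and every replicate individually at or above 90; inconclusive = only one of the two criteria met; inactive = neither criterion met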;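 note: higher luciferase means less miR-122 activity so hits act as miR-122 inhibitors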
Statin myotox sup – suppression of simvastatin myotoxicity; C2C12 myotubes + simvastatin, ATP luminescence, 48 h; scaled: DMSO 0, geranylgeraniol control 100; rescue of ATP level, % at 7.49 µM; actives 0.78% (n = 330,000);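 active = mean ATP rescue above about 67%, or every replicate alone reaching that limit, limit read from the data, passing the limit was not always enough; inconclusive = no clear call, values can overlap the other calls; inactive = mean under the limit and some replicate under it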;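 note: myotubes were challenged with 10 µM simvastatin during compound exposure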
EWS-Fli inh – EWS/Fli transcriptional activity inhibition; A673 NR0B1-luciferase reporter, viability-normalised; inhibition, % at 12.6 µM; actives 0.67% (n = 350,000); AID 651661;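 active = mean inhibition of at least 50% after viability correction, with every replicate also passing that limit; inconclusive = mean reaches 50% but only one of two replicates passes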;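 note: firefly luciferase signal divided by Alamar Blue viability fluorescence both relative to DMSO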
INS-1E GSIS act – GLuc luminescence reporter in INS-1E cells, primary screen for activators of glucose-dependent secretion of insulin | INS-1E GLuc reporter insulin secretion, 2-3 h | activation, % at 16.6 µM | actives 0.61% (n = 370,000) | AID 743287;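 active = lowest replicate activation of at least 40%, so every replicate reaches that level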;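 note: 0% = median of neutral control wells and 100% = median of IBMX positive control wells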
HIV Env fusion – blocks HIV Env-driven cell-cell fusion. HeLa-JRFL Env/CEM21 cell fusion, luciferase. AID 651610. inhibition, % at 12.3 µM. actives 1.1% (n = 360,000);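 active = mean replicate inhibition score of at least 50 and every replicate individually at or above 50; inconclusive = only one of the two criteria met; inactive = mean below 50 and not all replicates reaching 50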;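 note: 0% = plate neutral controls and 100% = maraviroc near 300 nM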
Numbers without * were called inactive; u = inconclusive; x = not tested or not shown; ! = not active in a repeat; [ ] = remark or other dose.

SMILES | PAX8 inh HTS | miR122 inh | Statin myotox sup | EWS-Fli inh | INS-1E GSIS act | HIV Env fusion
Cc1onc(-c2ccccc2)c1C(=O)OCc1nnc(-c2ccc([N+](=O)[O-])cc2)o1 | 16.1 | -2.6 | 13.6 | 1.2 | -24.8 | 60.3*
CO[C@@H]1CN(C)C(=O)c2cc(NC(=O)c3ccccc3F)ccc2OC[C@@H](C)N(C(=O)c2ccccc2F)C[C@@H]1C | 5.5 | x | -5.8 | 0.8 | -4.4 | x
O=C(Nc1ccccc1)c1cccc(N2C(=O)C3C4C=CC(C5CC45)C3C2=O)c1 (stereo not drawn) | 6.4 | x | x | x | -25.1 | 8.2
O=C(c1cnccn1)N1CCN(C/C=C/c2ccccc2)CC1 | x | -6.0 | 102.3* | x | x | x
COC(=O)c1c(C)oc2ccc(NS(=O)(=O)c3cc(OC)ccc3OC)cc12 | x | 3.0 | 121.5* | x | x | x
COc1ccccc1NC(=O)CSc1nnc(Cc2ccccc2)o1 | x | -4.0 | 20.1 | -0.5 | x | x
COc1ccccc1C(=O)N1C[C@@H]2[C@H](c3ccccc31)[C@@H](CO)N2Cc1ccc(F)cc1 | 16.8 | -11.5[16.7 µM] | -7.9 | 14.4 | -7.6 | x
CCN1C(=O)c2ccc(C(=O)O)cc2C1=O | x | 5.1 | 2.9 | x | x | x
O=C(CCc1ccc(S(=O)(=O)NCCc2ccccc2)cc1)NCc1ccc2c(c1)OCO2 | -1.0 | 196.0* | 1.1 | x | x | -22.8
CCCCOc1ccc(Nc2cc(Cl)ccc2C(=O)O)cn1 | 8.8 | x | 0.3 | 8.2 | -32.1 | 62.8*
CN(C)CCCNC(=S)NCC(c1ccc(Cl)cc1Cl)c1c[nH]c2ccccc12 (stereo not drawn) | 29.0 | -3.7 | -23.5 | 62.2* | -11.2 | -0.6
Cc1sc2ncnc(N3CCC(C(=O)Nc4cc(S(C)(=O)=O)ccc4Cl)CC3)c2c1C | 7.4 | -8.1 | -3.3 | 7.8 | 11.2 | 91.7*
COc1ccccc1NS(=O)(=O)c1cc(NC(=S)NCCN2CCOCC2)ccc1N1CCOCC1 | 9.9 | 217.0* | -6.0 | -2.0 | x | -89.4
COCC(=O)Nc1ccc2c(c1)[C@H]1C[C@H](CC(=O)N3CCc4ccccc4C3)O[C@H](CO)[C@H]1O2 | x | 3.9[16.7 µM] | -7.3 | 0.1 | 6.3 | x
C[C@@H]1CN([C@@H](C)CO)C(=O)c2c(c3ccccc3n2C)-c2ccccc2CO[C@H]1CN(C)CC1CC1 | x | x | x | -5.3 | -6.3 | x
O=C(C[C@@H]1CC[C@H](NS(=O)(=O)c2cccc(F)c2)[C@H](CO)O1)NCc1ccc2c(c1)OCO2 | 2.6 | x | 5.2 | 11.1 | 3.1 | 2.6[16.7 µM]
C[C@@H]1CCCCO[C@H](CN(C)Cc2ccc(C(F)(F)F)cc2)[C@@H](C)CN([C@@H](C)CO)C(=O)c2cc(NC(=O)Nc3ccccc3)ccc2O1 | 59.2 | -11.6[16.7 µM] | x | 68.8* | -26.4 | -5.7[16.7 µM]
COc1ccc(CCn2ccc(O)c(Cc3c(F)cccc3Cl)c2=O)cc1OC | 3.0 | x | x | -6.6 | 42.7* | 22.7
COc1cc(C(=O)OCC(=O)NCc2ccco2)cc(OC)c1OC | x | -5.3 | 3.0 | x | x | x
CCC(=O)N1CC[C@@H]2[C@H](CO)Nc3ccc(-c4cccc(C#N)c4)cc3[C@@H]21 | 6.6 | 10.5[16.7 µM] | 2.0 | -4.4 | 0.6 | x
COc1cccc(/C=N/Nc2ccc([N+](=O)[O-])cn2)c1O | 90.8* | -32.7 | -89.6 | -26.9 | 8.4 | 34.2
O=S(=O)(c1ccc(=S)[nH]c1)N1CCCCCC1 | 3.3 | 3.2 | 12.9 | -2.8 | 42.1* | -10.1
O=C(NC1CCC1)[C@H]1[C@H](CO)[C@H]2Cn3c(ccc(C4=CCCCC4)c3=O)[C@H]2N1C(=O)C1CCOCC1 | x | x | 18.7 | -2.3 | -2.4 | x
CCC(C)CCN1C(N(C)C)=NC[C@@H]1C (stereo partly drawn) | -4.5 | -1.2 | 149.0* | -16.8 | 19.7 | 6.6
CCCNC(=O)N1C[C@@H](C)[C@@H](OC)CN(C)C(=O)c2cc(NC(C)=O)ccc2OC[C@@H]1C | x | -2.6[16.7 µM] | -4.6 | -0.8 | 13.3 | x
SMILES | PAX8 inh HTS | miR122 inh | Statin myotox sup | EWS-Fli inh | INS-1E GSIS act | HIV Env fusion
O=C(Nc1ccc(F)cc1)N1CCCCN2[C@@H](CO)[C@H](c3ccc(C#Cc4ccccc4)cc3)[C@@H]2C1 | 69.9* | -24.2[16.7 µM] | x | 60.5* | -28.0 | x
COc1ccc(-c2ccc3c(c2)[C@@H]2[C@@H](CCN2C(=O)NC2CCCCC2)[C@H](CO)N3C)cc1 | 81.7* | 1.8[16.7 µM] | 16.9 | -6.4 | -2.9 | x
COc1ccc(S(=O)(=O)N2CC[C@H]3[C@H](CO)Nc4ccc(-c5cccc(C#N)c5)cc4[C@H]32)cc1 | 31.0 | -7.3[16.7 µM] | -23.8 | -3.3 | 2.5 | x
CC1CCCC(C)N1CCCNC(=O)c1nn(C)c2c1CSc1ccccc1-2 (stereo not drawn) | 27.2 | -4.4 | 3.0 | 4.7 | 2.3 | 80.3*
Cc1ccc2ccccc2c1C(O)c1ncc(-c2ccccc2F)[nH]1 (stereo not drawn) | 32.0 | 175.4* | 17.1 | 9.0 | -1.5 | 6.2
COc1ccc(CSc2nnnn2C)cc1F | x | -9.1 | 6.7 | x | x | x
COC(=O)c1c(NC(=O)C(Cl)Cl)sc2c1C(C(=O)OC)CC2 (stereo not drawn) | 63.7* | x | x | 37.9 | -0.7 | -81.9
COc1ccc2c3c([nH]c2c1)[C@H](CO)N(CC1CC1)CC31CCN(C(=O)c2ccccc2F)CC1 | -5.7 | x | x | 8.4 | -7.5 | x
COc1cccc(S(=O)(=O)N(C)C[C@@H]2Oc3cc(C#CCC(C)C)ccc3S(=O)(=O)N([C@@H](C)CO)C[C@@H]2C)c1 | x | -9.6[16.7 µM] | -38.7 | 25.9 | -18.6 | 85.2*[16.7 µM]
CCCC#Cc1ccc2c(c1)O[C@@H](CN(C)C(C)=O)[C@H](C)CN([C@H](C)CO)S2(=O)=O | x | 2.6[16.7 µM] | 8.4 | 1.9 | -8.7 | -2.4[16.7 µM]
COCC(=O)N(C)C[C@@H]1Oc2ncc(C#Cc3cccnc3)cc2C(=O)N([C@@H](C)CO)C[C@@H]1C | x | 6.1[16.7 µM] | 0.6 | -1.6 | 3.9 | -0.1[16.7 µM]
O=C1c2ccccc2NC(c2ccccn2)N1c1ccc(Cl)cc1 (stereo not drawn) | x | 2.6 | -1.2 | x | 62.5* | x
C/C=C/c1ccc([C@H]2[C@@H](CO)N(CC3CCCC3)[C@H]2CNC(=O)NC(C)C)cc1 | x | x | x | x | -2.1 | x
O=C(Nc1ccc(Br)c(Cl)c1)c1ccco1 | x | 143.9* | 11.8 | x | x | -173.5
C[C@H](NC(=O)c1ccco1)C(=O)Nc1ccc2c(c1)OCO2 | 1.3 | -0.4 | 6.1 | 0.6 | 6.3 | 4.6
CCN(CC)CCOc1nnc(-c2ccc(C)cc2)c2ccccc12 | x | -9.4 | 7.3 | x | x | x
